Measured values from PubChem BioAssay.
Where “and” joins values, the source holds several entries; their conditions need not be identical. Equal entries are not always repeated. Calls of active or inactive are those of the source.

How the values were obtained:
[1] = anti-His antibody binders, primary screen, artefact control for SMM control protein annotation, biochemical, small-molecule microarray, 635 nm fluorescence (AID 1128); details: anti-His Alexa647 antibody binding, higher = more signal;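 further: score merges feature fluorescence with signal-to-noise for each printed compound spot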
[2] = tested on: Human papillomavirus type 1a E7 protein (residues 1-88); experiment: HPV1a E7 small-molecule binders, primary screen, biochemical, small-molecule microarray, residues 1-88, 635 nm (AID 1129); details: small-molecule microarray binding, fluorescence 635 nm; higher = more signal
[3] = target: Focal adhesion kinase 1 (Homo sapiens) (UniProt Q05397); experiment: small-molecule microarray binders of FAK, primary screen, biochemical, 635/667 nm fluorescence, BSA, DTT (AID 1130); details: PTK2 binding, 635 nm fluorescence, higher = more signal;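 further: composite of spot emission at 667 nm and signal to noise over triplicate slides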
Chain of Focal adhesion kinase 1 (Homo sapiens) (Q05397 whole entry, looked up): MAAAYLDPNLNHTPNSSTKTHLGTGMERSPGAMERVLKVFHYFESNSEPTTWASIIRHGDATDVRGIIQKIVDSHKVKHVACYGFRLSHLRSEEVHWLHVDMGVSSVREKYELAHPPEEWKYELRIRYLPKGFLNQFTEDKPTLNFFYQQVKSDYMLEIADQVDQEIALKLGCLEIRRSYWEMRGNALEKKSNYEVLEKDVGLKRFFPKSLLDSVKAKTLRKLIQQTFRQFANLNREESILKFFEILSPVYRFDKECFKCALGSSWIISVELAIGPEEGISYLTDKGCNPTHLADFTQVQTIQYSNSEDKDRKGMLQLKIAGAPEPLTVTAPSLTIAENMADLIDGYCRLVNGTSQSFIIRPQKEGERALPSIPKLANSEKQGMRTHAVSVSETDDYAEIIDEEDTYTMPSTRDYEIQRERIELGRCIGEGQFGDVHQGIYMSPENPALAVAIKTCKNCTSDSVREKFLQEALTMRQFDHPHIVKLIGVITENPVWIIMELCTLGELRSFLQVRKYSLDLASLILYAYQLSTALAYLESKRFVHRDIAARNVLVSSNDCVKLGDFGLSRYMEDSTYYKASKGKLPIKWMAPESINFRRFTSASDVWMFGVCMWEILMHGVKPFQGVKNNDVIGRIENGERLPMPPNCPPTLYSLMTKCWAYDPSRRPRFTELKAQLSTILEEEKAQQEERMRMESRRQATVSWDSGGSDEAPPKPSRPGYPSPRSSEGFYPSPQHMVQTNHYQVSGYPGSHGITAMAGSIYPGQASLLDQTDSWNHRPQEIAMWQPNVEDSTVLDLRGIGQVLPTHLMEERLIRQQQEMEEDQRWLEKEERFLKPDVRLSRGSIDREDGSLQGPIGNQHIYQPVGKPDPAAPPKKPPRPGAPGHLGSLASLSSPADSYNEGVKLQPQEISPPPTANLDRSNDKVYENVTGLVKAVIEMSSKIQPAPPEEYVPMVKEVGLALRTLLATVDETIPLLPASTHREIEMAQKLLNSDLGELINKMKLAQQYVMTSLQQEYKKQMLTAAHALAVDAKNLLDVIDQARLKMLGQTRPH

[4] = tested on: Fibrinogen (Alexa647-labelled); experiment: fibrinogen binders on compound microarrays, profiling panel, artefact control for SMM control-protein annotation, biochemical, small-molecule microarray, 635/667 nm fluorescence (AID 1131); details: fibrinogen-A647 binding fluorescence, higher = more signal;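 further: z-score merges 667 nm fluorescence with per-spot signal-to-noise over triplicate slides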
[5] = target: Follistatin (Homo sapiens) (UniProt P19883); experiment: follistatin binders on small-molecule microarrays, primary screen, biochemical, small-molecule microarray, 635/667 nm fluorescence (AID 1132); details: FST binding, 635 nm fluorescence, higher = more signal
Chain of Follistatin (Homo sapiens) (P19883 whole entry, looked up): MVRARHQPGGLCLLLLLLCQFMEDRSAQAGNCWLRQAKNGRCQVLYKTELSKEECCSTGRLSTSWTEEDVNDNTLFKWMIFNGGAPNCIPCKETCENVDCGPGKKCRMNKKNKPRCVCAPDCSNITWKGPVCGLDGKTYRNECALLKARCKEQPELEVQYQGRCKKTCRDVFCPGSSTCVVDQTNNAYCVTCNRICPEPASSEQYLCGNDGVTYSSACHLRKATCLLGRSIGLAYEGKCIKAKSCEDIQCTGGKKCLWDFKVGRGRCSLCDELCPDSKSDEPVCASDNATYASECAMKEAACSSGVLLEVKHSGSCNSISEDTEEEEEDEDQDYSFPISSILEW

[6] = target: Fibroblast growth factor 2 (Homo sapiens) (UniProt P09038); experiment: FGF2 binders on small-molecule microarrays, primary screen, biochemical, small-molecule microarray, 635/667 nm fluorescence (AID 1133); details: small-molecule microarray binding, FGF2, fluorescence 635/667; higher = more signal
Chain of Fibroblast growth factor 2 (Homo sapiens) (P09038 whole entry, looked up): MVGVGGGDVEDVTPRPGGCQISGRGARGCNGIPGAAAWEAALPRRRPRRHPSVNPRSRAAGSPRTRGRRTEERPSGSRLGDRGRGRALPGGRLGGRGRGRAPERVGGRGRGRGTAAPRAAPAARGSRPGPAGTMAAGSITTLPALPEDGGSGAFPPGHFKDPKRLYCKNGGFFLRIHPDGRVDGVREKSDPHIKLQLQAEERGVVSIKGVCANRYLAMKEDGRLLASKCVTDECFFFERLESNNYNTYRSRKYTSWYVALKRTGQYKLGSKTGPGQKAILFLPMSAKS

[7] = mitochondrial membrane potential change in A549 cells, profiling panel, cell-based, JC-1 fluorescence, basal, 24 h, 100 nL (AID 1138); details: higher = more signal;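 further: A549 lung adenocarcinoma cells under basal conditions with no added stimulus; test concentration not given here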
Lefty1 = Lefty1 binders on small-molecule microarrays, primary screen, biochemical, small-molecule microarray, 635/667 nm fluorescence (AID 1139); details: small-molecule microarray binding, fluorescence 635/667; higher = more signal
[8] = tested on: wheat germ agglutinin (Triticum aestivum), Alexa647-labelled; experiment: wheat germ agglutinin binders on compound microarrays, profiling panel, artefact control for SMM control-protein annotation, biochemical, small-molecule microarray, 635/667 nm fluorescence (AID 1140); details: WGA-A647 binding, 635 nm fluorescence, higher = more signal;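 further: score merges 667 nm feature emission with signal to noise over triplicate slides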
[9] = target: Luciferin 4-monooxygenase (Photinus pyralis) (UniProt P08659); experiment: firefly luciferase enzyme inhibitors, primary screen, biochemical, luminescence, purified enzyme, 2006 set (AID 1141); details: SteadyGlo luminescence, 30 min, higher = more signal, called active from +8 up or from −8 down;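 further: cell-free assay with purified firefly luciferase at 100 ng per well in PBS; test concentration not given here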
Chain of Luciferin 4-monooxygenase (Photinus pyralis) (P08659 whole entry, looked up): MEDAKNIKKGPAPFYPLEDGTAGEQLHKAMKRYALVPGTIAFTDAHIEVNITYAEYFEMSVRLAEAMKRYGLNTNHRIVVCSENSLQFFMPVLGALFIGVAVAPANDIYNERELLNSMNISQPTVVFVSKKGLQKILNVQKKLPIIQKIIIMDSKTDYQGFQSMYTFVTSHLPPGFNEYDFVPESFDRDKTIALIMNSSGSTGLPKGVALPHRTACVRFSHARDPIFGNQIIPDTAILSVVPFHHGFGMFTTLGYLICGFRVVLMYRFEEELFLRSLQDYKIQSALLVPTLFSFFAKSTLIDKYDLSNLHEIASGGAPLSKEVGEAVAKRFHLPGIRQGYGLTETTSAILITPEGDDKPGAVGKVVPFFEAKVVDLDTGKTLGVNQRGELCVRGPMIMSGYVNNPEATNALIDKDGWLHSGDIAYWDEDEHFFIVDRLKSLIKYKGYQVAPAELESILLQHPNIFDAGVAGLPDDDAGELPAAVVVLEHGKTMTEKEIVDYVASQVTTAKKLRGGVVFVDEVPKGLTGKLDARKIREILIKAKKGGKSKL

Row | SMILES | composite z-score [1] | composite z-score [2] | composite z-score [3] | composite z-score [4] | composite z-score [5] | composite z-score [6] | z-score [7] | composite z-score (Lefty1) | composite z-score [8] | z-score [9]
1 | C=CCN(C(=O)C(c1cccs1)N(CCOCCO)C(=O)/C=C\C(=O)O)C(C)(C)C (stereo not given) | -1.68 and -1.56 | -1.4 and -0.488 | -1.37 and -0.35 | -0.7 and -1.15 | -2.15 and -0.795 | -1.7 and -1.19 | 1.01 and 1.41 | -1.66 and -1.83 | -1.04 and -0.022 | -1.5 (inactive) and -1.32 (inactive)
2 | CCOC(=O)C[C@H]1[C@H](OC(=O)c2ccccc2-c2ccccc2)[C@@H](NC(=O)c2ccccc2)c2cc(OCCCO)ccc2N1C(=O)c1ccc2ccccc2n1 | 0.861 and 1.4 | 0.547 and 0.311 | -0.0011 and 0.466 | 0.0271 and 0.432 | 0.41 and 1.12 | 0.566 and 0.845 | 1.1 and 0.202 | 0.513 and 0.934 | 0.692 and 0.31 | -0.233 (inactive) and -0.818 (inactive)
3 | C=CCN(CCCCC)C(=O)C(c1cccs1)N(C(=O)/C=C\C(=O)O)c1ccc(CCO)cc1 (stereo not given) | -0.206 and -1.12 | -0.502 and -0.625 | -0.279 and -0.0021 | -1.39 and -1.21 | -1.43 and -0.996 | -1.54 and -1.4 | 0.868 and 0.897 | -1.07 and -1.27 | -0.573 and -0.325 | -1.24 (inactive) and -0.887 (inactive)
4 | Cc1ccc(S(=O)(=O)OC[C@@H]2CN3[C@@H](CC[C@@H](C)[C@@H]3c3ccc(Br)cc3)C(=O)O2)cc1 | 0.882 and -0.0006 | 0.433 and 0.434 | 0.0343 and 0.0817 | 0.555 and 0.193 | 0.137 and 0.577 | 0.281 and 0.102 | -0.346 and 0.285 | 0.229 and 0.512 | 0.382 and 0.37 | 0.39 (inactive) and 0.13 (inactive)
5 | CCOC(=O)c1ccc(NC(=O)O[C@H]2[C@H](OC(=O)Nc3ccccc3)[C@@H](OC(=O)Nc3ccccc3)[C@@H](OC)O[C@@H]2CO)cc1 | 2.39 and 2.88 | 1.26 and 1.28 | 1.78 and 0.545 | 1 | 1.2 and 1.4 | 0.601 and 1.59 | -1.02 and -1.32 | 0.88 and 1.51 | 1.32 and 1.12 | -0.427 (inactive) and -0.249 (inactive)
6 | C=C[C@H](C)[C@@H](O)c1ccc(OCCO)cc1 | -0.419 and 0.713 | -1.38 and -0.449 | -0.996 and -0.139 | -1.48 and 0.462 | 0.42 and 0.345 | 0.036 and -0.488 | -0.459 and 1.14 | -0.931 and 0.134 | -0.449 and 0.106 | -3.17 (inactive) and -4 (inactive)
7 | C=CCN(C(=O)C1N(CCCCCCO)C(=O)C2C(C(=O)O)C3C=CC21O3)C(C)(C)C (stereo not given) | -1 and 0.0369 | -1.24 and -0.385 | -0.837 and -0.881 | -4.96 and -2.32 | -1.88 and -2.11 | -1.42 and -1.7 | 0.219 and 0.389 | -2.49 and -1.84 | -0.75 and -0.561 | -1.04 (inactive) and -0.426 (inactive)
8 | C=C[C@@H](OC)[C@H](O)c1ccc(OCCO)cc1 | 3.17 and -0.401 | -0.875 and -0.95 | 0.005 and -0.754 | -1.95 and -1.4 | -0.286 and -0.426 | -0.333 and -0.692 | 0.27 and -0.142 | -0.545 and -0.201 | 1.26 and -0.543 | -3.43 (inactive) and -3.1 (inactive)
9 | C[C@@H]1CC[C@@H](C(=O)O)N[C@H]1c1ccc(-c2ccco2)cc1 | 0.893 | -0.253 | 0.0242 | 1.02 | 1.32 | 1.14 | 1.41 | 1.18 | 0.589 | -0.906 (inactive)
10 | C=CCN(Cc1ccccc1)C(=O)C(c1cccs1)N(C(=O)/C=C\C(=O)O)c1ccc(CCO)cc1 (stereo not given) | -1.02 and -0.261 | 0.285 and -0.623 | -0.411 and -0.574 | -1.94 and -2.45 | -1.48 and -1.4 | -1.78 and -1.47 | 0.579 and 0.559 | -1.9 and -1.42 | -0.99 and -0.888 | 0.666 (inactive) and 0.381 (inactive)
11 | C=CCN(Cc1ccccc1)C(=O)C(c1cccs1)N(C(=O)/C=C\C(=O)O)c1c(Cl)cccc1CO (stereo not given) | -0.815 and -1.36 | -0.562 and -1.54 | -0.675 and -0.0599 | -2.79 and -3.53 | -1.74 and -2.71 | -2.4 and -1.88 | -0.321 and -0.229 | -1.51 and -1.93 | -0.482 and -1.57 | 1.02 (inactive) and 0.077 (inactive)
12 | COC(=O)C1=C2N(Cc3ccccc3)C(C)=C(C(=O)OC)[C@@H](c3ccccc3)N2C(=O)[C@](O)(C(=O)OC)C1 | 0.0444 and -0.657 | 0.644 and 0.0112 | 0.268 and -0.172 | 0.985 and 0.0539 | 0.419 and 0.587 | 1.71 and 0.858 | 0.218 and 0.136 | 0.911 and 0.508 | 0.526 and -0.342 | -0.0132 (inactive) and 0.18 (inactive)
13 | C=CCN(CCCCC)C(=O)C1N(CCCCCCO)C(=O)C2C(C(=O)O)C3C=CC21O3 (stereo not given) | -2.31 and 0.41 | -0.813 and -0.519 | -0.687 and -0.922 | -1.63 and -1.36 | -2.64 and -1.13 | -2.25 and -2.14 | -0.194 and 0.588 | -1.55 and -1.07 | -1.8 and -0.883 | 0.0975 (inactive) and -0.324 (inactive)
14 | CCOC(=O)[C@H](Cc1ccccc1)NC(=O)CCC1CC(OC(=O)NCc2cccc3ccccc23)CC2(CCCC(COC(=O)NCCCN3CCCC3=O)O2)O1 (stereo not given in full) | 0.903 | 1.05 | 0.222 | 0.951 | 0.625 | 0.467 | 1.21 | 0.539 | 0.0826 | 0.782 (inactive)
15 | CCN1C(=O)[C@H]2[C@H]3[C@H](O)[C@H](O)CC(=NNC(=O)OCc4ccc(OC)cc4)[C@H]3CC[C@H]2C1=O | 0.0442 | 0.0241 | 0.0983 | 0.171 | -0.699 | -0.623 | 0.647 | 0.107 | 0.77 | -0.716 (inactive)
